Measured values as given in PubChem BioAssay AID1159580 (chemical genetic matrix, 2015).
Several values for one entry are separate records, joined by “and”; a condition that tells them apart may be missing. Identical values can stand only once. About 2,000 (36%) of roughly 5,500 compounds were called active. About 18% were inconclusive and are not listed. No stated cut-off is given here; in the data, active means normalized growth mostly below about 0.91 (no sharp cut-off); inconclusive means no clear call, values can overlap the other calls; inactive means mostly above about 0.92. This is one part of the list.

Assay: chemical genetic growth profiling, strain panel (AID 1159580);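 further: tested at 20 µM; growth read once vehicle control cultures reached saturation at 30 °C; 1 = growth at the plate median or of vehicle wells; lower values mean less growth of the strain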
Details: S. cerevisiae deletion strains, growth OD

Measured: normalized growth

Cc1ccccc1N1C(=O)c2cc(S(N)(=O)=O)c(Cl)cc2NC1C (stereo not drawn)
inactive: locus YAL013W, strain DEP1, active compounds read low 0.989 | locus YAL021C, strain ccr4, active compounds read low 1 | locus YAL026C, strain drs2, active compounds read low 0.983 | locus YAL030W, strain snc1, active compounds read low 0.991 | locus YBL061C, strain skt5, active compounds read low 0.987 | locus YBR009C, strain hhf1, active compounds read low 1 | locus YBR021W, strain FUR4, active compounds read low 0.968 | locus YBR023C, strain chs3, active compounds read low 0.989 | locus YBR171W, strain sec66, active compounds read low 0.963 | locus YBR229C, strain ROT2, active compounds read low 0.982 | locus YBR231C, strain swc5, active compounds read low 0.987 | locus YBR279W, strain paf1, active compounds read low 0.996 | locus YCL011C, strain gbp2, active compounds read low 0.997 | locus YCL016C, strain dcc1, active compounds read low 1.03 | locus YCL029C, strain bik1, active compounds read low 0.979 | locus YCL069W, strain vba3, active compounds read low 0.996 | locus YCR088W, strain abp1, active compounds read low 0.978 | locus YDL005C, strain med2, active compounds read low 0.96 | locus YDL035C, strain GPR1, active compounds read low 1.01 | locus YDL040C, strain nat1, active compounds read low 0.986 | locus YDL074C, strain BRE1, active compounds read low 1.02 | locus YDL101C, strain DUN1, active compounds read low 0.985 | locus YDL134C, strain PPH21, active compounds read low 0.983 | locus YDL185W, strain tfp1, active compounds read low 0.984 | locus YDL192W, strain arf1, active compounds read low 0.98 | locus YDR001C, strain nth1, active compounds read low 0.957 | locus YDR069C, strain doa4, active compounds read low 0.96 | locus YDR101C, strain arx1, active compounds read low 0.994 | locus YDR137W, strain rgp1, active compounds read low 1 | locus YDR159W, strain sac3, active compounds read low 0.973 | locus YDR162C, strain NBP2, active compounds read low 0.994 | locus YDR195W, strain ref2 0.944 | locus YDR297W, strain sur2, active compounds read low 1 | locus YDR318W, strain mcm21, active compounds read low 0.99 | locus YDR334W, strain swr1, active compounds read low 0.918 | locus YDR335W, strain msn5, active compounds read low 0.973 | locus YDR388W, active compounds read low 0.994 | locus YDR392W, strain spt3, active compounds read low 1.01 | locus YDR502C, strain sam2, active compounds read low 0.983 | locus YEL003W, strain gim4, active compounds read low 0.978 | locus YEL037C, strain rad23, active compounds read low 0.978 | locus YEL061C, strain CIN8 (second series), active compounds read low 0.985 | locus YEL061C, strain CIN8, active compounds read low 0.993 | locus YER015W, strain faa2, active compounds read low 0.986 | locus YER016W, strain bim1, active compounds read low 0.998 | locus YER110C, active compounds read low 0.976 | locus YER111C, strain swi4, active compounds read low 0.987 | locus YER155C, strain BEM2 (second series), active compounds read low 0.99 | locus YER155C, strain BEM2, active compounds read low 0.981 | locus YER167W, strain BCK2, active compounds read low 0.981 | locus YFR010W, strain ubp6, active compounds read low 0.968 | locus YGL078C, strain dbp3, active compounds read low 0.981 | locus YGL086W, strain mad1, active compounds read low 1.01 | locus YGL167C, strain pmr1, active compounds read low 0.996 | locus YGL173C, strain kem1, active compounds read low 1.01 | locus YGL227W, strain vid30, active compounds read low 0.972 | locus YGL240W, strain doc1, active compounds read low 0.995 | locus YGL248W, strain PDE1, active compounds read low 1 | locus YGL253W, strain hxk2, active compounds read low 0.972 | locus YGR135W, strain pre9, active compounds read low 0.986 | locus YGR229C, strain SMI1, active compounds read low 0.982 | locus YGR252W, strain gcn5, active compounds read low 0.991 | locus YHR013C, strain ard1, active compounds read low 1.02 | locus YHR027C, strain rpn1, active compounds read low 0.991 | locus YHR030C, strain SLT2, active compounds read low 0.987 and 0.961 | locus YHR079C, strain IRE1 (second series), active compounds read low 0.997 | locus YHR079C, strain IRE1, active compounds read low 0.966 | locus YHR094C, strain hxt1, active compounds read low 0.99 | locus YHR129C, strain ARP1, active compounds read low 0.988 | locus YHR142W, strain chs7, active compounds read low 0.969 | locus YHR200W, strain rpn10, active compounds read low 0.982 | locus YIL066C, strain RNR3, active compounds read low 1.01 | locus YIL073C, strain SPO22, active compounds read low 1.03 | locus YIL125W, strain kgd1, active compounds read low 0.991 | locus YIR030C, strain dcg1, active compounds read low 0.987 | locus YJL092W, strain hpr5, active compounds read low 0.992 | locus YJL095W, strain BCK1 (second series), active compounds read low 0.956 | locus YJL095W, strain BCK1, active compounds read low 1.03 and 0.975 | locus YJL115W, strain asf1, active compounds read low 0.965 | locus YJL129C, strain trk1, active compounds read low 0.941 | locus YJL134W, strain LCB3, active compounds read low 0.986 | locus YJL154C, strain vps35, active compounds read low 0.961 | locus YJL164C, strain tpk1, active compounds read low 1.03 | locus YJL166W, strain qcr8, active compounds read low 0.978 | locus YJL168C, strain set2, active compounds read low 0.992 | locus YJL187C, strain SWE1 (second series), active compounds read low 1 | locus YJR043C, strain POL32, active compounds read low 0.994 | locus YJR066W, strain TOR1, active compounds read low 0.923
